Reference: PubChem BioAssay (EPA / NIEHS)
Activity calls are given as the source filed them. The calls were made as follows: active = hit-call score of the fitted dose curve at least 0.9, where 1 is the maximum; inactive = score below 0.9.

Assays:
[1] = ATG_M_61_CIS: Attagene CIS-FACTORIAL HepG2 Assay for M61 Transcription Factor (Internal Marker) (AID 2282937); conditions: HepG2 Attagene CIS-FACTORIAL M61 internal marker reporter; actives raise or lower the signal
Procedure, shortened: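 Endogenous transcription factor activity in HepG2 is read through transiently transfected cis-element reporter units. After 24 h dosing, RNA undergoes reverse transcription, PCR and primer extension with 6-FAM before capillary electrophoresis; DMSO-referenced bidirectional fit.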

[2] = ATG_EGR_CIS: Attagene CIS-FACTORIAL HepG2 Assay for human Early Growth Response 1 (EGR1) (AID 2282938); conditions: HepG2 Attagene CIS-FACTORIAL EGR reporter mRNA; actives raise or lower the signal
Procedure, shortened: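 Activity is taken as induction or loss of reporter mRNA versus DMSO, fitted bidirectionally. Transcripts from cis-regulated reporter units in transiently transfected HepG2 were measured after 24 h by RT-PCR with capillary electrophoresis.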

[3] = ATG_ERE_CIS: Attagene CIS-FACTORIAL HepG2 Assay for Estrogen Response Element (ERE) (AID 2282940); conditions: HepG2 ERE cis-reporter, Attagene RNA transcript; actives raise or lower the signal
Procedure, shortened: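 Cells used were human hepatoma HepG2, transfected with multiple reporter transcription units under cis-regulatory promoters. Reporter mRNA, read 24 h post-dosing via fluorescent RT-PCR products on capillary electrophoresis, was fitted bidirectionally relative to DMSO.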

[4] = ATG_Ets_CIS: Attagene CIS-FACTORIAL HepG2 Assay for human Erythroblast Transformation Specific (ETS) (AID 2282941); conditions: HepG2 ETS cis-reporter transcription, actives raise or lower the signal
Procedure, shortened: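 RT-PCR/capillary electrophoresis fluorescence read-out of reporter mRNA; HepG2 transient multi-reporter transfection; 24 h compound exposure; gain or loss of signal fitted bidirectionally relative to DMSO.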

[5] = biological target: Hepatocyte nuclear factor 3-beta (Homo sapiens) (UniProt Q9Y261); test: ATG_FoxA2_CIS: Attagene CIS-FACTORIAL HepG2 Assay for human Forkhead box A2 (FOXA2) (AID 2282942); conditions: HepG2 cis-reporter transcription factor activity, 24 h; actives raise or lower the signal
Procedure, shortened: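 Reporter transcript induction is measured by fluorescence after capillary electrophoresis of RT-PCR products from HepG2 cells exposed 24 h. Cis-regulated reporter units report endogenous factor activity; curves fitted both directions against DMSO.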

[6] = ATG_GATA_CIS: Attagene CIS-FACTORIAL HepG2 Assay for human GATA Binding Protein (AID 2282944); conditions: HepG2 GATA cis-element reporter, Attagene multiplex mRNA; actives raise or lower the signal
Procedure, shortened: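 Endogenous transcription factor activity was captured through cis-promoter-driven reporters in transfected HepG2 cells. After 24 h exposure, reporter transcripts were quantified by RT-PCR with fluorescent capillary electrophoresis, and responses fitted both directions against DMSO.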

[7] = ATG_GLI_CIS: Attagene CIS-FACTORIAL HepG2 Assay for human Zinc Finger Protein GLI1 (AID 2282945); conditions: HepG2, Attagene cis-factorial reporter mRNA, GLI element; actives raise or lower the signal
Procedure, shortened: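 HepG2 cells transiently transfected with cis-promoter multiplexed reporter units report endogenous transcription factor activity. After 24 h chemical exposure, reporter mRNA was quantified by RT-PCR, 6-FAM labelling, HpaI digestion and capillary electrophoresis, with bidirectional fitting against DMSO.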

[8] = ATG_ISRE_CIS: Attagene CIS-FACTORIAL HepG2 Assay for human Interferon Regulatory Factor 1 (IRF1) binding to an Interferon-Stimulated Response Element (ISRE) (AID 2282948); conditions: HepG2 ISRE cis-reporter (Attagene), mRNA transcription readout; actives raise or lower the signal
Procedure, shortened: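 Read-out: fluorescent RT-PCR products resolved by capillary electrophoresis, reporting endogenous transcription factor activity via ISRE-driven reporter mRNA in transfected HepG2 cells dosed for 24 h; gain or loss fitted relative to DMSO.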

[9] = ATG_M_32_CIS: Attagene CIS-FACTORIAL HepG2 Assay for M32 Transcription Factor (Internal Marker) (AID 2282949); conditions: HepG2 Attagene cis-factorial M32 reporter, mRNA; actives raise or lower the signal;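 also: background control marker of the multiplexed CIS panel rather than a real target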
Procedure, shortened: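 HepG2 transfectants (cis-regulated reporter transcription units) dosed 24 h. Reporter mRNA by RT-PCR plus CE, analysed as gain or loss relative to DMSO.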

[10] = ATG_M_06_CIS: Attagene CIS-FACTORIAL HepG2 Assay for M06 Transcription Factor (Internal Marker) (AID 2282950); conditions: HepG2 Attagene CIS-FACTORIAL M06 internal marker reporter; actives raise or lower the signal
Procedure, shortened: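 Steps: transfect HepG2 with multiplexed cis-element reporter constructs; dose chemical 24 h; extract RNA with DNase treatment; reverse-transcribe, PCR-amplify, 6-FAM label, HpaI digest; separate fragments by capillary electrophoresis. Activity fitted both directions versus DMSO.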

[11] = biological target: Hypoxia-inducible factor 1-alpha (Homo sapiens) (UniProt Q16665); test: ATG_HIF1a_CIS: Attagene CIS-FACTORIAL HepG2 Assay for human Hypoxia Inducible Factor 1 (HIF1A) (AID 2282951); conditions: HepG2 Attagene cis-factorial HIF1a reporter transcription; actives raise or lower the signal
Procedure, shortened: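 Fluorescence intensity of capillary-separated, 6-FAM-labelled reporter amplicons gives mRNA induction in HepG2 cells carrying transfected cis-promoter reporter units; cells exposed 24 h, responses fitted up or down from DMSO.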

[12] = biological target: Hepatocyte nuclear factor 6 (Homo sapiens) (UniProt Q9UBC0); test: ATG_HNF6_CIS: Attagene CIS-FACTORIAL HepG2 Assay for human Hepatocyte Nuclear Factor 6 (HNF6) (AID 2282952); conditions: HepG2 Attagene cis-factorial HNF6 reporter transcription; actives raise or lower the signal
Procedure, shortened: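 First, HepG2 cells were transfected with the multiplexed cis reporter library and dosed with chemical for 24 h. Next, RNA was reverse-transcribed, PCR-amplified and fluorescently labelled. Finally, HpaI-digested fragments were read by capillary electrophoresis.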

[13] = biological target: Heat shock factor protein 1 (Homo sapiens) (UniProt Q00613); test: ATG_HSE_CIS: Attagene CIS-FACTORIAL HepG2 Assay for human Heat Shock Transcription Factor 1 (HSE) (AID 2282953); conditions: HepG2 HSE cis-reporter, Attagene RNA transcription; actives raise or lower the signal
Procedure, shortened: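 Cells were transfected with cis-element-driven reporter constructs, dosed for 24 h, then total RNA was reverse-transcribed and reporter cDNA amplified, FAM-labelled and digested with HpaI. Fragments were resolved by capillary electrophoresis; gain or loss was fitted against DMSO.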

[14] = ATG_MRE_CIS: Attagene CIS-FACTORIAL HepG2 Assay for human Metal Responsive Element (MRE) (AID 2282954); conditions: HepG2 MRE cis-reporter transcription, Attagene multiplex; actives raise or lower the signal
Procedure, shortened: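 Cells were transfected with cis-promoter reporter transcription units, then dosed for 24 h. RNA was reverse-transcribed, amplified, fluorescently labelled and resolved by capillary electrophoresis, and activity was fitted in both directions relative to DMSO.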

[15] = ATG_PBREM_CIS: Attagene CIS-FACTORIAL HepG2 Assay for human Phenobarbital-responsive Enhancer Module (PBREM) (AID 2282955); conditions: HepG2 PBREM cis-reporter, Attagene multiplexed transcription; actives raise or lower the signal
Procedure, shortened: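 Cells were transfected with cis-element reporter units and treated for 24 h, after which RNA was extracted and reporter transcripts measured by RT-PCR and capillary electrophoresis.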

[16] = ATG_M_19_CIS: Attagene CIS-FACTORIAL HepG2 Assay for M19 Transcription Factor (Internal Marker) (AID 2282939); conditions: HepG2 Attagene CIS-FACTORIAL M19 internal marker reporter; actives raise or lower the signal
Procedure, shortened: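 Background-control endpoint from a multiplexed HepG2 reporter panel. Cells carrying cis-regulated reporter constructs are treated 24 h, then reporter transcripts are amplified, fluorescently labelled and sized by capillary electrophoresis. DMSO defines baseline.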

[17] = biological target: Bile acid receptor (Homo sapiens) (UniProt Q96RI1); test: ATG_IR1_CIS: Attagene CIS-FACTORIAL HepG2 Assay for human Nuclear Receptor Subfamily 1 Group H Member 4 (NR1H4), IR1 submotif (AID 2282946); conditions: IR1 reporter transcription, actives raise or lower the signal
Procedure, shortened: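 Readout: reporter transcript levels by RT-PCR with fluorescent capillary electrophoresis, from HepG2 cells transiently transfected with multiplexed cis-regulated reporters and dosed 24 h. Gain- or loss-of-signal fitted versus DMSO negative control.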

[18] = ATG_GRE_CIS: Attagene CIS-FACTORIAL HepG2 Assay for human Glucocorticoid Response Elements (GRE) (AID 2282947); conditions: HepG2 GRE cis-reporter, Attagene multiplex mRNA; actives raise or lower the signal
Procedure, shortened: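 Cells (HepG2) bearing transfected cis-promoter reporter transcription units were treated with chemical for 24 hours. Reporter mRNA was measured via RT-PCR with capillary electrophoresis, and activity was fitted in both directions relative to DMSO.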

[19] = ATG_FoxO_CIS: Attagene CIS-FACTORIAL HepG2 Assay for human Forkhead box O (FoxO) (AID 2282943); conditions: HepG2 Attagene cis-reporter, FoxO element, mRNA; actives raise or lower the signal
Procedure, shortened: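 Values reflect reporter mRNA induction or loss in HepG2 cells 24 h post-dosing, fitted bidirectionally with DMSO as negative control and baseline. Detection used RT-PCR and fluorescence capillary electrophoresis.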

Measured: AC50

Heat shock factor protein 1 (Homo sapiens), sequence (Q00613 whole entry, looked up, the tested form may be a part): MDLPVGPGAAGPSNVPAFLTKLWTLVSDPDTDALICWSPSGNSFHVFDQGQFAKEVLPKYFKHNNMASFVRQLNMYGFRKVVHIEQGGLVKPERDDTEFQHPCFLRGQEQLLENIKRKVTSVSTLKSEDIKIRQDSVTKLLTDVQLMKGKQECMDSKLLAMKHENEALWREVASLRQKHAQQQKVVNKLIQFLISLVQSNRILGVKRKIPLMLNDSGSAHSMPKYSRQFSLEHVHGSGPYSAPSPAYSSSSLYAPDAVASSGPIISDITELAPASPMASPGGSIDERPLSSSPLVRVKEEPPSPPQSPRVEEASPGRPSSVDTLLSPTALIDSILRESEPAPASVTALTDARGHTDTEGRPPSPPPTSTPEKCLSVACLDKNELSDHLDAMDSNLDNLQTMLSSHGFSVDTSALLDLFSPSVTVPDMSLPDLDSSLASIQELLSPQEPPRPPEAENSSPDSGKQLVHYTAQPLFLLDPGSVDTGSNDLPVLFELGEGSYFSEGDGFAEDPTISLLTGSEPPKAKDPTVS
Hypoxia-inducible factor 1-alpha (Homo sapiens), sequence (Q16665 whole entry, looked up): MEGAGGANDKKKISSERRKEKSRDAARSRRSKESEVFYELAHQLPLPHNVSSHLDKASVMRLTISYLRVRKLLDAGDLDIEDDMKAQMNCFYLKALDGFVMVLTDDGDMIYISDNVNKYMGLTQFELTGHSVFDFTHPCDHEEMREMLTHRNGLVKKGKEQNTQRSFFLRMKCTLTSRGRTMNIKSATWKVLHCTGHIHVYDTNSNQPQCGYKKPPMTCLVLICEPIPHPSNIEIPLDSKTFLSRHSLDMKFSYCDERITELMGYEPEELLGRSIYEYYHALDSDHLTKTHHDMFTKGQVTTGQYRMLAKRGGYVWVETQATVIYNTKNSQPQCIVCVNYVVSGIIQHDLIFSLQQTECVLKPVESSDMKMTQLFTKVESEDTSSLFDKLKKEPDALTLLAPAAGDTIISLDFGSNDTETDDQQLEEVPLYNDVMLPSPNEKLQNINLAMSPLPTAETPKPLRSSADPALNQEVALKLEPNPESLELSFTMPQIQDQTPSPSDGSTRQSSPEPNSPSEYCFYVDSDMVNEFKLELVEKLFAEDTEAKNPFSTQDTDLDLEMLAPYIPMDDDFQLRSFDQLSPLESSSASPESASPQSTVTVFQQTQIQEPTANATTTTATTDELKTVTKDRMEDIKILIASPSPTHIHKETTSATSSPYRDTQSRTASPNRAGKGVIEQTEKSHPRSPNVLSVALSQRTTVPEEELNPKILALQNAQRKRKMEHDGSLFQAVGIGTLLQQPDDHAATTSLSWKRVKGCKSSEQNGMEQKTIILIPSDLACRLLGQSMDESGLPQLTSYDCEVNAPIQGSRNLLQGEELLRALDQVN
Hepatocyte nuclear factor 6 (Homo sapiens), sequence (Q9UBC0 whole entry, looked up, the tested form may be a part): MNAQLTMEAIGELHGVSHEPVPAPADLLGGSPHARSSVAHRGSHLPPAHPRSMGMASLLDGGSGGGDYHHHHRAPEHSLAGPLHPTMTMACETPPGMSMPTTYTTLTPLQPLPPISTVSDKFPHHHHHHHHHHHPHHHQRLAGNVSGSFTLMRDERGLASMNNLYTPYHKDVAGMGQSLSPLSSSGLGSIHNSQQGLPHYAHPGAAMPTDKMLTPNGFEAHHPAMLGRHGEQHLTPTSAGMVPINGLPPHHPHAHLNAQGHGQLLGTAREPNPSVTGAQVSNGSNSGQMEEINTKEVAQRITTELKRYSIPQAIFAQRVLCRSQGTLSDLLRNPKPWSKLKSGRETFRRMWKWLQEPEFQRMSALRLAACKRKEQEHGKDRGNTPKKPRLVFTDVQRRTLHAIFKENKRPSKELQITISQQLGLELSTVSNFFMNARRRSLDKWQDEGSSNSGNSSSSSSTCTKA
Bile acid receptor (Homo sapiens), sequence (Q96RI1 whole entry, looked up): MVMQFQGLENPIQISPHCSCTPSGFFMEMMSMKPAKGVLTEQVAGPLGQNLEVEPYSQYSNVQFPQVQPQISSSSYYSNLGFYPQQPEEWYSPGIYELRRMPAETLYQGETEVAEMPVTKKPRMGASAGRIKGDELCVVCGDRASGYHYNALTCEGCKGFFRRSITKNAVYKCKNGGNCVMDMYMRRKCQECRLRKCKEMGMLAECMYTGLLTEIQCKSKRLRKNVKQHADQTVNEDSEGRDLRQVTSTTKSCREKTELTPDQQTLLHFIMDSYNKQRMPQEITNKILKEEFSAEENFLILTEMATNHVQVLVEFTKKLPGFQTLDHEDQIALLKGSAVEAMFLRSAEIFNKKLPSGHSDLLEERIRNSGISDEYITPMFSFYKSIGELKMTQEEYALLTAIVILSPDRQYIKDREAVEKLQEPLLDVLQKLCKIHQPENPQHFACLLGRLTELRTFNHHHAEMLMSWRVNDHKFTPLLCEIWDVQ
Hepatocyte nuclear factor 3-beta (Homo sapiens), sequence (Q9Y261 whole entry, looked up): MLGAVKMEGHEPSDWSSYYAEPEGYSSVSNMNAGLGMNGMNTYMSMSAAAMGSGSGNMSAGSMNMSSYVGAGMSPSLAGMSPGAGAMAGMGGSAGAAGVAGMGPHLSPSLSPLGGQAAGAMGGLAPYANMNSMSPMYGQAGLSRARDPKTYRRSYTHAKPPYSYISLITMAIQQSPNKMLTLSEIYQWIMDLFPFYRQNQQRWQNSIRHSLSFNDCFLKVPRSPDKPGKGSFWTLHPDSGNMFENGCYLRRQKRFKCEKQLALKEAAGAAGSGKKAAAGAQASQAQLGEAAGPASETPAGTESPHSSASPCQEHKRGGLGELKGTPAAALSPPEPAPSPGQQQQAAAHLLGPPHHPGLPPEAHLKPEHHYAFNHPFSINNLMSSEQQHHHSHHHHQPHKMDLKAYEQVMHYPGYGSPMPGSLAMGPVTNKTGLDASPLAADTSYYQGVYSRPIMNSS

CCOC(=O)COc1ccc2c(c1)CC(NCC(O)c1cccc(Cl)c1)CC2 (stereo not drawn)
inactive: [1] | [2] | [3] | [4] | [5] | [6] | [7] | [8] | [9] | [10] | [12] | [14]
active: [11] 33 µM | [13] 45.5 µM | [15] 49.3 µM

CC(C)c1cccc(C(C)C)c1N1C(=O)c2ccc(O)cc2C1=O
active: [2] 66.8 µM | [16] 182 µM | [7] 126 µM | [17] 69.5 µM | [8] 84.7 µM | [12] 124 µM | [13] 68.4 µM
inactive: [1] | [4] | [6] | [18] | [9] | [10] | [11]

CCOCCOCCOCCO
inactive: [1] | [2] | [16] | [4] | [6] | [7] | [17] | [8] | [9] | [10] | [12] | [13] | [14]

CCCCC(CC)COC(=O)c1ccc(C(=O)OCC(CC)CCCC)cc1 (stereo not drawn)
inactive: [1] | [2] | [16] | [4] | [5] | [19] | [6] | [7] | [17] | [8] | [9] | [10] | [11] | [12] | [13] | [14]

On1ccccc1=S
active: [13] 26 µM
inactive: [1] | [2] | [4] | [5] | [6] | [7] | [18] | [8] | [9] | [10] | [12] | [14]

CN(C)c1ccc(N=NS(=O)(=O)O)cc1
inactive: [1] | [2] | [4] | [5] | [6] | [7] | [18] | [8] | [9] | [10] | [12]
active: [11] 40.9 µM
